How the values were obtained:
Test in all cases: DAPPL (digital affinity profiling via proximity ligation, sequencing); 10 mM Tris-HCl pH 7.5, 50 mM NaCl, 1 mM DTT, 4% glycerol, room temperature, 30 min; GST-TFs on glutathione beads, 16-mer random dsDNA library, 0.1% formaldehyde crosslink after washing; high values mean tight binding
Details in all cases: protein: recombinant; tags: N-terminal GST; dsDNA, one strand shown
FLI1 = biological target: T1, FLI1 (Homo sapiens, UniProt Q01543 1-452)
T1 sequence: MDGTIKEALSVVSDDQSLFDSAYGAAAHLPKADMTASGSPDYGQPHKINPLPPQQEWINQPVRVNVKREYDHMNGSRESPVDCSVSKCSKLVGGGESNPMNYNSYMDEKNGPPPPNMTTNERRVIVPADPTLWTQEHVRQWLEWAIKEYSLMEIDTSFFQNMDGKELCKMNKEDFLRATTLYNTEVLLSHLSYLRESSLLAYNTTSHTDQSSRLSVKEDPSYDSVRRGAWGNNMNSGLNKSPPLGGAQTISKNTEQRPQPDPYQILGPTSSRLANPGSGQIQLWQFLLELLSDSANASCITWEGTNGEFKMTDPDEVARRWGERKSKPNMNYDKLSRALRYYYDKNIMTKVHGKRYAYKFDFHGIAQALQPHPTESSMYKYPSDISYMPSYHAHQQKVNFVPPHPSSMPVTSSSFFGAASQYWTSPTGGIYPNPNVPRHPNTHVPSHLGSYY
Method in brief: (§1)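 After expression in yeast as GST fusions, human transcription factors were bound to glutathione beads, DNA-barcoded and mixed with a tag-only sample. The pools were incubated with 200 nmole of a 16-mer random double-stranded DNA library in Tris/NaCl/DTT/glycerol buffer (30 min, room temperature), washed and crosslinked with 0.1% formaldehyde. Proximity ligation with BsaI/T4 ligase ran for 1 h at 37 °C, before PCR amplification and sequencing on an Illumina NextSeq500. Binding signal is a hexamer's read frequency for a factor divided by its frequency for the tag-only sample.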

ELK1 = biological target: T2, ELK1 (Homo sapiens, UniProt P19419 1-428)
T2 sequence: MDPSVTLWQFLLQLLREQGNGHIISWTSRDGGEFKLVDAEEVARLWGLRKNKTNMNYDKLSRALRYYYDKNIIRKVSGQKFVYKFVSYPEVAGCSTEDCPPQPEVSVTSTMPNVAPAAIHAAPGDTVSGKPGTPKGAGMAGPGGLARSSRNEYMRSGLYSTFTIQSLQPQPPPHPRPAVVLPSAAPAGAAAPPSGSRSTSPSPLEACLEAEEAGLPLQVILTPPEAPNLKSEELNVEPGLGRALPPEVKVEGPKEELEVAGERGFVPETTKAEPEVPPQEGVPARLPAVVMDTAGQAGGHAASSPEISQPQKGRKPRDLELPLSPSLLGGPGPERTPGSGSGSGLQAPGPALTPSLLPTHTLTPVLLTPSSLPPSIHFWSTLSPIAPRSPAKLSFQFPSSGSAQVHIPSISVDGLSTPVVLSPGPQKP
Method in brief: as §1

GABPA = biological target: T3, GABPA (Homo sapiens, UniProt Q06546 1-454)
T3 sequence: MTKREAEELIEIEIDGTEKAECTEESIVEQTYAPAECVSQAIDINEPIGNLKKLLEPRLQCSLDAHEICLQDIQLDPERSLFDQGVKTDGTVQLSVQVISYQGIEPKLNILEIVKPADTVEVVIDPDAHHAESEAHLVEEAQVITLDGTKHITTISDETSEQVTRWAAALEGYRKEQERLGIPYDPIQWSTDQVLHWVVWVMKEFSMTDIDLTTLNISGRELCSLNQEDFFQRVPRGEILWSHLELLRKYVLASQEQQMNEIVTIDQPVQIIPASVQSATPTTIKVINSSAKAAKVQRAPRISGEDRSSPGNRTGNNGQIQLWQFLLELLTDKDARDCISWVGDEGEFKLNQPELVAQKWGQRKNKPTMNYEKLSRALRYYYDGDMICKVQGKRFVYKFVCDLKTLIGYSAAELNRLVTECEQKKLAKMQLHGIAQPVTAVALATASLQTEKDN
Method in brief: as §1

ERG = biological target: T4, ERG (Homo sapiens, UniProt P11308 1-479)
T4 sequence: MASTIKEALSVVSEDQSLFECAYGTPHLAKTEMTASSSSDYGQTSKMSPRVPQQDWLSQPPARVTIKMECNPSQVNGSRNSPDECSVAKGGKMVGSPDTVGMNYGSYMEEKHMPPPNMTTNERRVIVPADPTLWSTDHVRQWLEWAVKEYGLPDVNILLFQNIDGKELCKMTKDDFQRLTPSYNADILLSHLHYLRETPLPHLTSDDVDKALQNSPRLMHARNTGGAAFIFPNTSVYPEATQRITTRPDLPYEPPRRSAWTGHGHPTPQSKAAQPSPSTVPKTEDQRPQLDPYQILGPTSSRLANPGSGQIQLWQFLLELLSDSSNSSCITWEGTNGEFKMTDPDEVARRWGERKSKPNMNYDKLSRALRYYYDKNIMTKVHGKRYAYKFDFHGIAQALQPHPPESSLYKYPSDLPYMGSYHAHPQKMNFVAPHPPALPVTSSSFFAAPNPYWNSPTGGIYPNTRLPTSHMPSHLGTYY
Method in brief: as §1

ELF1 = ELF1 (Homo sapiens, UniProt P32519 1-619)
Method in brief: as §1

EHF = biological target: T5, EHF (Homo sapiens, UniProt Q9NZC4 1-300)
T5 sequence: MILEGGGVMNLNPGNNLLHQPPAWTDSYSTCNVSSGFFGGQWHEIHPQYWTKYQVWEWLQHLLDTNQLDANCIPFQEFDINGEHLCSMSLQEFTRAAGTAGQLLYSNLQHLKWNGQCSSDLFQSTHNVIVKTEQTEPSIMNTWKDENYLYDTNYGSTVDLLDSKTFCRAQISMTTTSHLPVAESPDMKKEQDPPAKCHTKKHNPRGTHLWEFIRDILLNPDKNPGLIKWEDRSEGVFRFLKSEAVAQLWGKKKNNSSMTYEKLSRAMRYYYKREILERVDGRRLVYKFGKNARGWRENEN
Method in brief: as §1

SPI1 = SPI1 (Homo sapiens, UniProt P17947 1-270)
Method in brief: as §1

SPIB = SPIB (Homo sapiens, UniProt Q01892 1-262)
Method in brief: as §1

ELK3 = biological target: T6, ELK3 (Homo sapiens, UniProt P41970 1-407)
T6 sequence: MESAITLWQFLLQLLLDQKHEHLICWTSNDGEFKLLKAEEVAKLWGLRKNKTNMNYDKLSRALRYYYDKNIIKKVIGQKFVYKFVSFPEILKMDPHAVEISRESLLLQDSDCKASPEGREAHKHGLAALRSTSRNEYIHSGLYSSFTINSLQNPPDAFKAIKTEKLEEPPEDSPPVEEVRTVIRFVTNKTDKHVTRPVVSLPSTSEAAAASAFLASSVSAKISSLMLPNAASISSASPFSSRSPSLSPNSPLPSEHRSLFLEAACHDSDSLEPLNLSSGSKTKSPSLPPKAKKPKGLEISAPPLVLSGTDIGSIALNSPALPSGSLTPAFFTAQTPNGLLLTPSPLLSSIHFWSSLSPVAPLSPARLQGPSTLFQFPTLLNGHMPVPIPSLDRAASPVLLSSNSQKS
Method in brief: as §1

Chain of SPIB (Q01892 whole entry): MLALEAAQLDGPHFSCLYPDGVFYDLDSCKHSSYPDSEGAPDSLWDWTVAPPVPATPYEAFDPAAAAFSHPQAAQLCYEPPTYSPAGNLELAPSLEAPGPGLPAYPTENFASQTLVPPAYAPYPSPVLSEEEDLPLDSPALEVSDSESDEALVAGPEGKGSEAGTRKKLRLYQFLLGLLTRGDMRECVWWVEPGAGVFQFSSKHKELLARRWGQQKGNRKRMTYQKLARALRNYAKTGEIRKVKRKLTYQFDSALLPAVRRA
Chain of ELF1 (P32519 whole entry): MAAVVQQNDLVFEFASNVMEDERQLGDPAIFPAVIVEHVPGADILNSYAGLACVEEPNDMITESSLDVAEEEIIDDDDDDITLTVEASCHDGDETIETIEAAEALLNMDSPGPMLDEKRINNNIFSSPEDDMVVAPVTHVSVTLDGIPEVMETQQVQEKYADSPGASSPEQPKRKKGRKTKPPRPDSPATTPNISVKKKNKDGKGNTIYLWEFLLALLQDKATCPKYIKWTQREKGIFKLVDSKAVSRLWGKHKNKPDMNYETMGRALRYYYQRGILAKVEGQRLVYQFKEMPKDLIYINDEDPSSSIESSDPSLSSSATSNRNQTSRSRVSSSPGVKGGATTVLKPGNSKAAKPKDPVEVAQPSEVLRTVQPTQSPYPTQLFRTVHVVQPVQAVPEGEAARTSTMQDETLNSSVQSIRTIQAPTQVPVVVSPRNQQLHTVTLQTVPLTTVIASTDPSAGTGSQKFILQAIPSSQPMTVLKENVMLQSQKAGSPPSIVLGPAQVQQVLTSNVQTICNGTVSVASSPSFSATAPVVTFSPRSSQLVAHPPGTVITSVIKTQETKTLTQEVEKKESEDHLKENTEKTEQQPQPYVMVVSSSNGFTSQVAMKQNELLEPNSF

Q: Which binding signal (FLI1) does the source give for CATTTG here?
A: The binding signal was 1.23 fold enrichment (6-mer frequency, TF over GST control).

Q: What about the binding signal (ELK1) of the same sequence?
A: Its binding signal is 1.32 fold enrichment (6-mer frequency, TF over GST control).

Q: What about the binding signal (GABPA) of the same sequence?
A: The binding signal was 1.28 fold enrichment (6-mer frequency, TF over GST control).

Q: What about the binding signal (ERG) of the same sequence?
A: The binding signal was 1.21 fold enrichment (6-mer frequency, TF over GST control).

Q: And the binding signal (ELF1)?
A: Its binding signal is 1.24 fold enrichment (6-mer frequency, TF over GST control).

Q: What about the binding signal (EHF) of the same sequence?
A: Its binding signal is 1.27 fold enrichment (6-mer frequency, TF over GST control).

Q: And the binding signal (SPI1)?
A: Its binding signal is 1.29 fold enrichment (6-mer frequency, TF over GST control).

Q: And the binding signal (SPIB)?
A: Its binding signal is 1.28 fold enrichment (6-mer frequency, TF over GST control).

Q: And the binding signal (ELK3)?
A: Its binding signal is 1.2 fold enrichment (6-mer frequency, TF over GST control).
